According to PubChem BioAssay AID1259415 (National Center for Advancing Translational Sciences (NCATS), 2018):
The whole screen tested about 410,000 compounds, of which about 18,000 (4.4%) were called active. Not shown: some 7% with an inconclusive outcome. What follows is part of a selection rich in actives, with near analogues and random picks from the rest. Values without a mark were called inactive. Rule as the data show it: active = activity change below about -60%; inconclusive = no clear call, values can overlap the other calls; inactive = above about -39%.

Assay: qHTS Assay for inhibitors of the human cytomegalovirus (HCMV)
Settings: HFF cells, HCMV-luciferase reporter, 72 h; at 57.5 µM; active compounds read low
Summary of the method: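 Screen run at 2 compound doses on HFFs infected with reporter HCMV, MOI 1 PFU/cell. Luciferase activity from cell lysates at 72 h post infection gave inhibition relative to buffer-only and Salinomycin wells.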
% is scaled to controls: 0 for no effect and ±100 for the full control effect.

Structure (SMILES)	activity change, negative = inhibition
Cc1cccc(Cn2c(CN3CCC(C(=O)NCc4ccccc4Cl)CC3)cc3ccccc32)c1	-4.28%
COc1ccc(C(=O)Nc2nc(-c3ccc(S(=O)(=O)N4CCOCC4)cc3)cs2)cc1	-98.4% (active)
CCCCOc1ccc(C(=O)Nc2cccc(-c3nc4ccccc4o3)c2C)cc1	-17.8%
O=c1ccc2c(-c3ccccc3S(=O)(=O)O)c3ccc(O)c(O)c3oc-2c1O	-91.7% (active)
Cc1cc(S(=O)(=O)NCC(C)C)ccc1OCC(=O)NC1CC1	-9.36%
O=C(Cc1ccccc1)N1CCN(C2CCCCCC2)CC1	31.1%
COc1ccc(CCC(=O)N2CCN(S(=O)(=O)c3ccc(OC)cc3)CC2)cc1	-31.5%
CCOC(=O)c1ccc(NC(=S)N2CCN(c3ccccn3)CC2)cc1	0.324%
CCCN(CCC)C(=O)Cn1c(=O)n(-c2ccc(Cl)cc2)c(=O)c2c3c(sc21)CCCCC3	7.98%
Cc1ccc(CN2C(=O)SC(Nc3ccccc3)C2=O)cc1 (centres undefined)	4.93%
CCCN(CC(=O)Nc1ccccc1C)C(=O)c1cc(=O)[nH]c2ccccc12	42.9%
COc1ccc(-c2nc3ccccc3o2)cc1NC(=O)c1cc([N+](=O)[O-])ccc1N1CCOCC1	17.1%
COC(=O)c1c(NC(=O)c2ccc(Cl)c(Cl)c2)sc2c1CCCC2	15%
Cc1cccc(OCCCC(=O)Nc2ccc(S(=O)(=O)N3CCCC3)cc2)c1	10.4%
CCCn1c(C(C)Nc2nc(-c3ccc(C)cc3)cs2)nc2cc(Cl)c(N3CCCCC3)cc21 (centres undefined)	2.56%
CC(C)(C)C(=O)CSc1ccc(S(=O)(=O)N2CCCC2)cn1	0%
CCC(C)(C)n1nnnc1C(c1cccs1)N1CCN(c2nc3ccccc3s2)CC1 (centres undefined)	-76.3% (active)
COc1ccc(-c2csc(C(O)c3cccc(Cl)c3)n2)cn1 (centres undefined)	-37.6%
Cc1oc2ccc(O)c(CN3CCC(C)CC3)c2c1C(=O)Nc1ccccc1	-68.4% (active)
Cc1nn(CC(=O)Nc2ccc(C#N)cc2)c(C)c1[N+](=O)[O-]	-33.6%
O=C(NCc1ccccc1)c1ccc(S(=O)(=O)Nc2cccc(C(F)(F)F)c2)cc1	-62% (active)
Cc1cc(S(=O)(=O)N2CCOCC2)ccc1OCC(=O)N1CCOCC1	-17.6%

Structure (SMILES)	activity change, negative = inhibition
COc1cccc(CNC(=O)c2cc(=O)[nH]c3ccc(S(=O)(=O)N4CCCCC4)cc23)c1	0.829%
CCOc1ccc2[nH]c3nc(SCC(=O)NC4CCCC4)nnc3c2c1	-31.8%
CC(=O)c1cc(CN2CCC(C(=O)Nc3cccc(-c4cscn4)c3)CC2)cs1	-30.7%
Cc1cccc(N2CCN(C(=O)c3cccc(S(=O)(=O)N4CCc5ccccc5C4)c3)CC2C)c1 (centres undefined)	-62.2% (active)
CCOC(=O)C1=C(C)NC(C)=C(C(=O)OCC)C1C1=COCCO1	42.6%
C=Cc1ccc(Cn2c(C(=O)OC)cc3sc(C)cc32)cc1	-33.1%
O=C(c1[nH]ncc1-c1ccc(Cl)cc1)C1CO1 (centres undefined)	-78.7% (active)
Clc1cccc(-n2ncc3c(NCCc4ccccc4)ncnc32)c1	41.5%
CCOc1ccc2ccccc2c1/C=N/NC(=O)c1c(C)cc(C)[nH]c1=O	-32.4%
CCN1CCN(c2ncnc3c2cnn3-c2ccc(C)c(C)c2)CC1	-1.25%
CCC(C(=O)Nc1cccc(Cl)c1C)n1nc(-c2ccc(C)cc2)ccc1=O (centres undefined)	12.4%
Cc1ccc(N2C(=O)C(CC(=O)Nc3cccc(F)c3)N(CCc3ccncc3)C2=O)cc1 (centres undefined)	-29.9%
O=C(c1cncc(Br)c1)N1CCN(c2ccc([N+](=O)[O-])cc2)CC1	25.9%
CNc1nc2cnc(-c3ccsc3)cc2n1Cc1ccccc1	12.4%
CCOc1cccc(/C=N/NC(=S)NCCN2CCOCC2)c1O	-99.8% (active)
CC(C)CC(=O)Nc1ccc(Cc2ccncc2)cc1	-32.9%
CCOc1ccc(N2C(=O)Nc3ccccc3C2(O)C(=O)NCc2ccco2)cc1 (centres undefined)	14.9%
CCCCn1c(N)c(N(CCC(C)C)C(=O)COC(=O)c2cccnc2OCC)c(=O)[nH]c1=O	-5.28%
Cc1ccc(Cl)cc1N1CCN(S(=O)(=O)c2cc3[nH]c(=O)c(=O)[nH]c3cc2C)CC1	14.4%
CCc1ccccc1NC(=O)Cc1ccc(NC(=O)N2CCCCc3ccccc32)cc1	18.7%
COc1cccc(-c2cc(C(=O)Nc3ccc(C)cc3)[nH]n2)c1	11.2%
CCn1cc(C(=O)NCc2ccccc2)c(=O)c2cc(S(=O)(=O)N3CCCCC3)ccc21	1.38%
